Inconclusive results are not listed. Entries that show only a call come without a potency. Active and inactive are the calls of the source. The call rests on the fitted dose curve; in most records, active means well fitted cell-killing curve with a large enough effect; inconclusive means small, poorly fitted or top-dose-only effect; inactive means flat fitted curve, though single readings scatter.
Assay: Identifying Small Molecule Inhibitors of Pancreatic Cancer Stem Cells (SN12C, Adherent) (AID 1259358);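 further: cell survival measured after 48 h of compound exposure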
Conditions: viability/growth inhibition; series mostly up to 46.1 µM
Text: Progenitor-like cancer cells, often referred to as cancer stem cells (CSC), are believed to be the drivers of therapeutic resistance and rapid recurrence. CSCs are postulated to reside in specific niches characterized by low oxygen tension, limited nutrient supply, and high redox load. Selectively targeting CSC, alone or in combination with cytotoxic agents, as a means to produce durable remissions is an appealing concept. Modeling these cells in in vitro setting is an important step in finding new therapies and/or targets. Multiple reports highlight that forcing cells in culture into 3-dimensionaly architectures (spheroids) re-establishes key progenitor-like transcriptional signatures. Pancreatic cancer is among the diseases with the most dismal outlook which is driven, largely, by recurance following front-line therapies. […] In hopes of deriving new insight into the targeting of these pancreatic CSCs we examined three established pancreatic cancer cell lines in cytotoxicity assays versus a collection of approved and investigational drugs. Importantly, we screened these lines as traditional monolayer (2D) and spheroid (3D) formats to gain an appreciation of agents with differential activity.
Multicellular tumor spheroids from Panc1, MiaPaCa-2, and the primary low-passage tissue culture line SB.06 were seeded in stem cell media (SCM) in nonadherent 6-well plates coated with hydrogel (Corning Life Sciences, Chelmsford, Mass) and pancreatic spheres generated for 14 days before screening. Cells were seeded into 1536-well solid-bottom white tissue culture treated Greiner Bio One Plates (789173-F) using a MultiDrop Combi (Thermofisher Scientific) dispenser and a small sterile cassette. One column was media alone to be used as a :"no cells" control. The plates were then covered with sterilized stainless steel gasketed lids from Kalypsys. After allowing cells to attach for 4 hours, 23 nL of test compound or control (negative control DMSO and positive control 9.2 uM Bortezomib-final) were added from a 1536-well polypropylene compound source plate to each well using a 1536 head pin tool from Kalypsys. Cells were then incubated for 48 hours at 37C, 95% relative humidity and 5% CO2. After 48 hours, plates were removed from the incubator and 3 uL of CellTiter-Glo (Promega) was added using an Aurora Flying Reagent Dispenser Bioraptor. Plates were incubated at room temperature for 10 minutes prior to reading the luminescence on the Viewlux (PerkinElmer). The relative luciferase units are used to calculate the percent activity using the activity of DMSO in the cells and no cells columns for normalization of no inhibition and full inhibition respectively.
Potency means the concentration at half of the fitted maximal effect.

Row | SMILES | Potency
1 | CC1=C2C[C@@H]3[C@@H](CC=C4C[C@@H](O)CC[C@@]43C)[C@@H]2CC[C@]12O[C@H]1C[C@H](C)CN[C@H]1[C@H]2C | inactive
2 | COC[C@H]1OC(=O)c2coc3c2[C@@]1(C)C1=C(C3=O)C2CCC(=O)[C@@]2(C)C[C@H]1OC(C)=O (stereo not given in full) | inactive
3 | C[C@@H]1[C@@H](CC(C[C@H]2O[C@@H]3O[C@]4(C)CC[C@@H]5[C@H](C)CC[C@@H]([C@H]2C)[C@@]35OO4)C[S+](=O)([O-])c2ccc(COC(=O)N(C)C)cc2)O[C@@H]2O[C@]3(C)CC[C@H]4[C@H](C)CC[C@@H]1[C@@]24OO3 (stereo not given in full) | 118 nM (active)
4 | CC(O)(CS(=O)(=O)c1ccc(F)cc1)C(=O)Nc1ccc(C#N)c(C(F)(F)F)c1 (stereo not given) | inactive
5 | Cn1c(CCCC(=O)O)nc2cc(N(CCCl)CCCl)ccc21 | inactive
6 | Cn1cc(C2=C(c3cn(C4CCN(Cc5ccccn5)CC4)c4ccccc34)C(=O)NC2=O)c2ccccc21 | inactive
7 | COc1ccc(C(=O)c2c(C)n(CCN3CCOCC3)c3ccccc23)cc1 | inactive
8 | CCCCC/C=C\C/C=C\C/C=C\C/C=C\CCCC(=O)NC1CC1 | inactive
9 | Cc1cc(SCc2sc(-c3ccc(C(F)(F)F)c(F)c3)nc2C)ccc1OCC(=O)O | inactive
10 | C[C@]12CCC(=O)C(O)=C1CC[C@@H]1[C@@H]2CC[C@]2(C)C(=O)CC[C@@H]12 | inactive

— PubChem BioAssay (NCATS)
